These results are taken from ChEMBL document CHEMBL3988442, “University of Dundee, Small-Polar-MMV Screening Library” (2021).

For some assays here: Potency and affinity values are given separately.

Set-up in all cases: scale not given: direction of the effect not stated beside the values
Experiment [1] concerns the target Protein translocase subunit SecA (Escherichia coli (strain K12)) (UniProt P10408). Kind of experiment: Assay to Identify E. coli SecA ATPase Inhibitors. As to conditions: 30 µM. The class given is functional.
Experiment [2] addresses T1, Ubiquitin-activating enzyme e1, putative (Leishmania donovani (strain BPK282A1)) (UniProt E9BSI1).
T1 sequence (whole entry): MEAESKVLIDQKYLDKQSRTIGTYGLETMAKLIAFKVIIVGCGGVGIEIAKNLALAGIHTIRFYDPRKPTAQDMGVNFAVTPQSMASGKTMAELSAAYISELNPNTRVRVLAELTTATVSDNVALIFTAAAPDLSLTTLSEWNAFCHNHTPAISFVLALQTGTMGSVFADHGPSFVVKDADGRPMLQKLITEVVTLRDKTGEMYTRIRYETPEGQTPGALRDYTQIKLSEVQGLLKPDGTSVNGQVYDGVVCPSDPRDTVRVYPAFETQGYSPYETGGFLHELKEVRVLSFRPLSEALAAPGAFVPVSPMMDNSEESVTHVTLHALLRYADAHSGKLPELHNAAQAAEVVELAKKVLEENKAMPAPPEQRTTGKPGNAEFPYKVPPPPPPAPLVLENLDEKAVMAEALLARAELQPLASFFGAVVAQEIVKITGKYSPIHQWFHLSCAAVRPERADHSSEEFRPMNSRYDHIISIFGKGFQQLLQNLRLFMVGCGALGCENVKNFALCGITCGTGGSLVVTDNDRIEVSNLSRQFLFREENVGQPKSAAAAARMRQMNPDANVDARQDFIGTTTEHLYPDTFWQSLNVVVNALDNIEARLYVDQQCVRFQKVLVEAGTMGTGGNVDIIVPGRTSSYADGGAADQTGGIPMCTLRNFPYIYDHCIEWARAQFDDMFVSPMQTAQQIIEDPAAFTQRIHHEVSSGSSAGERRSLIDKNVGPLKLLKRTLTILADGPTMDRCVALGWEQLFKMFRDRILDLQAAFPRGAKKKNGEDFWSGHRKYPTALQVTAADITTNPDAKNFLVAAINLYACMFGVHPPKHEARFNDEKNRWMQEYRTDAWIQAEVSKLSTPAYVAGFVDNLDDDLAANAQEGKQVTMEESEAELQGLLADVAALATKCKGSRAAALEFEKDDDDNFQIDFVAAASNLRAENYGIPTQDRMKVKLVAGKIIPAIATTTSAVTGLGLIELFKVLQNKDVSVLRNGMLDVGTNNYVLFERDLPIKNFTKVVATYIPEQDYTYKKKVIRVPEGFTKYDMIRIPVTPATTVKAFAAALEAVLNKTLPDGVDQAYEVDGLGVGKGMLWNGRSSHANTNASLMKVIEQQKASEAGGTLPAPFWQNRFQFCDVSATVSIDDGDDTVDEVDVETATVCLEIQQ
The experiment in a line: Leishmania donovani Ubiquitin Activating Enzyme (LdE1). The class given is functional. As to conditions: 30 µM.

Experiment [3] concerns the target T2, Aspartate--tRNA(Asp/Asn) ligase (Mycobacterium tuberculosis (strain ATCC 25618 / H37Rv)) (UniProt P9WFW3). Note: in the data most compounds retested in dose-response had high values.
T2 sequence (whole entry): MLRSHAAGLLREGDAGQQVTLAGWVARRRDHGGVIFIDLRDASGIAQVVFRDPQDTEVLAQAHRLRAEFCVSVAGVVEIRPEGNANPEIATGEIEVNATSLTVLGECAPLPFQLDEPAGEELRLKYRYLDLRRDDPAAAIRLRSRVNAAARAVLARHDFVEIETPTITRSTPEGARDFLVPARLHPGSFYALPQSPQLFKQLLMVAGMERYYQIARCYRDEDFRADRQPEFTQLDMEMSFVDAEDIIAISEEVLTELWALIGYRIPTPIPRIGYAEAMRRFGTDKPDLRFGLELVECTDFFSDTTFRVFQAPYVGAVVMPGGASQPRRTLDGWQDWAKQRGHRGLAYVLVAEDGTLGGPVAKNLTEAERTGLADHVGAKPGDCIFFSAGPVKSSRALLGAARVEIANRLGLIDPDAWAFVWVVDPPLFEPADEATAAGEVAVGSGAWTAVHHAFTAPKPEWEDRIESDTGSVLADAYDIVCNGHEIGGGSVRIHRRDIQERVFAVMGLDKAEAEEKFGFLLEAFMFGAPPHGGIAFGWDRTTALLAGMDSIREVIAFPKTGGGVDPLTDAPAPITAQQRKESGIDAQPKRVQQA
Kind of experiment: Assay for Asp RNA synthetase-1 from Mycobacterium tuberculosis. The class given is functional. The note with it: 30 µM.

For experiment [4], the target named is AMP-activated protein kinase, AMPK (Homo sapiens) (UniProt P54646+O43741+P54619+Q9UGJ0+Q9Y478+Q13131+Q9UGI9). The experiment in a line: AMP-dependent Kinase enzyme assay. An in vitro enzyme assay that detects ADP turnover that is directly proportional to AMPK activity. This uses naive AMPK that is activated during the assay with MK-8722. The class given is functional. The note with it: 30 µM.

Experiment [5] concerns the target Sialic acid-binding Ig-like lectin 9 (Homo sapiens) (UniProt Q9Y336). The experiment in a line: Hs-Siglec9 ALPHAscreen SOP 20170721. The note with it: 10 µM. (In general: Alpha assays give light when donor and acceptor beads are brought close together.)
A further experiment relates to Trypanosoma cruzi. Kind of experiment: Trypanosoma cruzi phosphomannomutase and mannose-1-phosphate guanylyltransferase assay. As to conditions: 10 µM. Type of experiment: functional.
Experiment [6] concerns the target T3, Arginase-2, mitochondrial (Homo sapiens) (UniProt P78540).
T3 sequence (whole entry): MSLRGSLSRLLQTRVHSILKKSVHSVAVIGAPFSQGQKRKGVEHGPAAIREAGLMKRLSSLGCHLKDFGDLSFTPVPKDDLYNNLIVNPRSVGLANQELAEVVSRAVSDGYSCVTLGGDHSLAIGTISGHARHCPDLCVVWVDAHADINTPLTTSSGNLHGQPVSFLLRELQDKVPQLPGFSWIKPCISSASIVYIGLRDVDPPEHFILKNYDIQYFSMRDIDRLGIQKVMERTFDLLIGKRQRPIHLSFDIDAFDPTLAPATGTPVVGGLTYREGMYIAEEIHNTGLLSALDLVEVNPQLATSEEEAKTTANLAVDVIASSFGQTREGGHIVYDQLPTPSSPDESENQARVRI
The experiment in a line: in vitro enzyme assay to detect the production of urea directly proportional to the activity of Arginase II. Note: in the data most compounds retested in dose-response had high values. Type of experiment: functional. As to conditions: 33.3 µM.

In experiment [7] the target is T4, Proteasome subunit beta (Trypanosoma cruzi) (UniProt O96673).
T4 sequence (whole entry): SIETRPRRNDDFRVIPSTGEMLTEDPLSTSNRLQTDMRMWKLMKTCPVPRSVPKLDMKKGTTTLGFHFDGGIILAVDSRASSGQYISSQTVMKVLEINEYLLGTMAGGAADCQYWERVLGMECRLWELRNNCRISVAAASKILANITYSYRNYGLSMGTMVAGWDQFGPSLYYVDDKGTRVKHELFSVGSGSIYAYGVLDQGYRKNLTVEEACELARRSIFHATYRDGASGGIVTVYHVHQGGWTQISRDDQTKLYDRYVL
Kind of experiment: Trypanosoma cruzi proteasome chymotrypsin-like activity (TcProtChymo) assay. Note: in the data most compounds retested in dose-response had high values. The class given is functional. The note with it: 9.37 µM.

For another experiment, the species on record is Homo sapiens. The experiment in a line: To identify inhibition of the IFN signalling (Jak-Stat) pathway via expression of an eGFP reporter gene under the control of an IFN-stimulated response element (ISRE) containing MxA promoter. The class given is functional. As to conditions: 30 µM. A general note: Reporter assays use an easily measured gene product as a stand-in for the process of interest.

For experiment [8], the target named is Shiga toxin 2 (Escherichia coli O157:H7) (UniProt P09385+P09386). Kind of experiment: E. coli 0.157:H7 Shiga Toxin SOP - stx2 screening assay. Type of experiment: functional. The note with it: 30 µM.
Experiment [9] concerns the target T5, Tyrosyl-tRNA synthetase, putative (Trypanosoma cruzi (strain CL Brener)) (UniProt Q4DSP6).
T5 sequence (whole entry): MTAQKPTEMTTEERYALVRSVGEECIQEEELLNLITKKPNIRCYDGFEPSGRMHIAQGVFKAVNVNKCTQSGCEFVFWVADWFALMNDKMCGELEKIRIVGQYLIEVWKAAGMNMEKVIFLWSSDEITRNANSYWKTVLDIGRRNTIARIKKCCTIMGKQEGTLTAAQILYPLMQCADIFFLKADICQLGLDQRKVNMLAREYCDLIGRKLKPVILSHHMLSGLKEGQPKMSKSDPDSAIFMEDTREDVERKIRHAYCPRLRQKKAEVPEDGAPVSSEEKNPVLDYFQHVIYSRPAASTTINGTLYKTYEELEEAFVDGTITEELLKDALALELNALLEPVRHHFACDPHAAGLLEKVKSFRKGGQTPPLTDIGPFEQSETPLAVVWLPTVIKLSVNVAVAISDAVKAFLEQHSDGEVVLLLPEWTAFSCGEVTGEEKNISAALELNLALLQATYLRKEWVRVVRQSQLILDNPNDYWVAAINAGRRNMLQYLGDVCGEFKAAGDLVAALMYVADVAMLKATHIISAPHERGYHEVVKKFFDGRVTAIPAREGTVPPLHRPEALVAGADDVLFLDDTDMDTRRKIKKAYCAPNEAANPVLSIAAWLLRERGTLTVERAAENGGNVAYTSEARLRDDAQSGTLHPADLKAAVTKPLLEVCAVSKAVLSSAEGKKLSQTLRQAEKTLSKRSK
The experiment in a line: Trypanosoma cruzi tyrosyl tRNA synthetase (TcYRS) _High Tyrosine SOP. Note: in the data most compounds retested in dose-response had high values. The note with it: 30 µM. The class given is functional.

The target of experiment [10] is T5, Tyrosyl-tRNA synthetase, putative (Trypanosoma cruzi (strain CL Brener)). Kind of experiment: Trypanosoma cruzi tyrosyl tRNA synthetase (TcYRS) SOP. Type of experiment: functional. As to conditions: 30 µM.
The target in experiment [11] is Chromo domain-containing protein 1 (Saccharomyces cerevisiae (strain ATCC 204508 / S288c) (Baker's yeast)) (UniProt P32657). Kind of experiment: ScCHD-1 Enzyme Inhibition Assay. Note: in the data most compounds retested in dose-response had high values. As to conditions: 30 µM. Type of experiment: functional.
Sequence of Chromo domain-containing protein 1 (Saccharomyces cerevisiae (strain ATCC 204508 / S288c) (Baker's yeast)) (P32657 whole entry, the tested form may be a part): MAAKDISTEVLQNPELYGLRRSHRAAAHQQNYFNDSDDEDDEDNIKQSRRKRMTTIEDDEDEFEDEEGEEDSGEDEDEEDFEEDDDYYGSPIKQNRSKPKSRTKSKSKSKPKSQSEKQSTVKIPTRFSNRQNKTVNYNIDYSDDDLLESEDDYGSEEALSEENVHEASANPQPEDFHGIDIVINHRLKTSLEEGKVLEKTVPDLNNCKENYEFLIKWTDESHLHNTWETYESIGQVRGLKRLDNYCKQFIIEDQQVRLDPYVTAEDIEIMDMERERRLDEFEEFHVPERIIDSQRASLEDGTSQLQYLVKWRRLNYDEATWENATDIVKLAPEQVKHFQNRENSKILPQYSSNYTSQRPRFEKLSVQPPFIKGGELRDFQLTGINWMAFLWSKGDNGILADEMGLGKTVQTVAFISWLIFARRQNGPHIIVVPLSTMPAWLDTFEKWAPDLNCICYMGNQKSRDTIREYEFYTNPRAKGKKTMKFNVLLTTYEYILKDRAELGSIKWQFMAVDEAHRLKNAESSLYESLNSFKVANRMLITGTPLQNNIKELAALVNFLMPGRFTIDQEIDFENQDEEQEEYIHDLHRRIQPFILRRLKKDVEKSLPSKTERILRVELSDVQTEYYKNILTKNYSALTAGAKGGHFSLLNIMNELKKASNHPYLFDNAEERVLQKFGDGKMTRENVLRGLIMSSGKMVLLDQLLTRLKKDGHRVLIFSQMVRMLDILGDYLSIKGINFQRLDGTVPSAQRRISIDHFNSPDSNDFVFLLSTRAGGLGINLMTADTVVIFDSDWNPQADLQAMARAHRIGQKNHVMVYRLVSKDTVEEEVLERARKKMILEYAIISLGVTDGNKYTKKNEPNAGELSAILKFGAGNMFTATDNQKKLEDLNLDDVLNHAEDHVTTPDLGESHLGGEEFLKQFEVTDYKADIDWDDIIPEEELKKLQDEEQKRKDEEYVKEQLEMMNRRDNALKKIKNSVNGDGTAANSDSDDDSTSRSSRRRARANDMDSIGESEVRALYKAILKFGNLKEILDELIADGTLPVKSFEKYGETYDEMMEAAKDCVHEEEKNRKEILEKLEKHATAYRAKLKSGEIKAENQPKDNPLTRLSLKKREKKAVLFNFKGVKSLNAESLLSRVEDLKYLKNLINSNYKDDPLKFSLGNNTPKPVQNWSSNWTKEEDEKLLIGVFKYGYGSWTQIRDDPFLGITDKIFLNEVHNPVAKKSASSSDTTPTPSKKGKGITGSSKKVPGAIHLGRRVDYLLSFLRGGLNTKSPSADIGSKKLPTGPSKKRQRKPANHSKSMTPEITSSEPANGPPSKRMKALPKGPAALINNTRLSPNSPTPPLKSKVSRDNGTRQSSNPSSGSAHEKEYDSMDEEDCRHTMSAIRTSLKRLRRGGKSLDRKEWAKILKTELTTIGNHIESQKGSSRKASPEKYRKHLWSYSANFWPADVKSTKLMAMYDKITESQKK

Sequence of Protein translocase subunit SecA (Escherichia coli (strain K12)) (P10408 whole entry): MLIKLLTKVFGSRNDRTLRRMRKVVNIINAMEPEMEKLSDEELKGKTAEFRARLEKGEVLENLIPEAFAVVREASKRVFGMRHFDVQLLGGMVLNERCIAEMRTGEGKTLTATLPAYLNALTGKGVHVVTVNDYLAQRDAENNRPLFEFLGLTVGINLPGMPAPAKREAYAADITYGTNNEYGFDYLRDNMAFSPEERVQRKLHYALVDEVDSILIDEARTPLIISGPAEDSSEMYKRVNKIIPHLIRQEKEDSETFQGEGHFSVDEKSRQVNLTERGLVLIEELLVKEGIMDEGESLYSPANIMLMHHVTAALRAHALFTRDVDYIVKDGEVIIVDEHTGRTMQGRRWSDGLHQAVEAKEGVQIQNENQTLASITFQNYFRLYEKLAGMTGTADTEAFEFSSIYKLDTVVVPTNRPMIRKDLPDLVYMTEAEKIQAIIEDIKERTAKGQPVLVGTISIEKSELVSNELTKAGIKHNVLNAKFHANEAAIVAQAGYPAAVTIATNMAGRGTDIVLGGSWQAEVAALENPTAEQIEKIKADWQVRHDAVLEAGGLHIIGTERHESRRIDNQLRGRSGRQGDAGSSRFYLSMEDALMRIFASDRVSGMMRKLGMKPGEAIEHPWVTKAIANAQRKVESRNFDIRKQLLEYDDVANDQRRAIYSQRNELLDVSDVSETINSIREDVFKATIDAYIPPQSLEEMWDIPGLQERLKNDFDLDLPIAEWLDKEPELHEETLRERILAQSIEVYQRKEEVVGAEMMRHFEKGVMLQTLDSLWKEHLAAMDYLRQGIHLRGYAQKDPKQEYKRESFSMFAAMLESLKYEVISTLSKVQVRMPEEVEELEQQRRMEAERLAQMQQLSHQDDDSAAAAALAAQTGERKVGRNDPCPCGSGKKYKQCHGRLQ
Sequence of Sialic acid-binding Ig-like lectin 9 (Homo sapiens) (Q9Y336 whole entry): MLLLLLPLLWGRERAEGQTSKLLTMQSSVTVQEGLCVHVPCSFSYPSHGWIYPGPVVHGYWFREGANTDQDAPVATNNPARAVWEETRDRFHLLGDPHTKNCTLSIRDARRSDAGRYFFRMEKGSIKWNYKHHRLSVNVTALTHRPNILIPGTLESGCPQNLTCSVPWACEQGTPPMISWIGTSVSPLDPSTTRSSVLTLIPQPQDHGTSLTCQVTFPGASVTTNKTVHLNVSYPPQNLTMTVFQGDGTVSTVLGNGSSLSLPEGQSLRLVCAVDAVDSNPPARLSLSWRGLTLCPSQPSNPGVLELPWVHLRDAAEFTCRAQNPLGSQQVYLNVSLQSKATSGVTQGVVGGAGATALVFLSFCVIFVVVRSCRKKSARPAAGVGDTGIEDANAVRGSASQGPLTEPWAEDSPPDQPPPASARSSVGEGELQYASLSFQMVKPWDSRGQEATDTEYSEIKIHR

With `CN1C(=O)C2(CCN(CC3CC3)CC2)c2ccccc21`, the Percent Effect in experiment [1] is -0.0958%; in experiment [2] it was 10.8%; in [3], -2.95%; in experiment [4], -1.71%; in [5], -10.2%; in the experiment with Trypanosoma cruzi it was -6.16%. Moreover, the Percent Effect in experiment [6] is 0.955%; in experiment [7], 16.4%; in the experiment filed under Homo sapiens, -8.93%; in experiment [8] it was -0.91%; in experiment [9], 2.16%; in experiment [10], 17.9%. In addition, the Percent Effect in [11] was -2.43%.
Take `Cc1nc(CN2CCOCC3(CCN(c4ncccn4)C3)C2)cs1` (stereo not given): the Percent Effect was -4.37% in experiment [1]; 10.8% in experiment [2]; 2.24% in experiment [3]; 2.91% in experiment [4]; -0.742% in [5]; 1.17% with Trypanosoma cruzi. Further, the Percent Effect is 3.75% in experiment [6]; 6.68% in [7]; -5.73% in the experiment listed under Homo sapiens; -14.6% in experiment [8]; 13.9% in experiment [9]; 11% in experiment [10]. The Percent Effect in [11] is -4.52%.
Turning to `COCc1cncc2c1CCN(Cc1ccccn1)C2`, the Percent Effect in experiment [1] is -5.11%; in experiment [2], 5.41%; in experiment [3], 3.14%; in [4] it was -2.9%; in experiment [5], -3.72%; with Trypanosoma cruzi it was -0.391%. For the same molecule, the Percent Effect is 4.58% in experiment [6]; 14.4% in [7]; 2.95% in the experiment filed under Homo sapiens; -55.7% in experiment [8]; 14.8% in experiment [9]; 23.2% in experiment [10]. Moreover, the Percent Effect in [11] came to 1.79%.
As to `CN(C)c1ncc2c(n1)C1(CCN(Cc3ccccc3)C1)COC2` (stereo not given), the Percent Effect is -2.14% in [1]; -5.48% in experiment [2]; -5.72% in experiment [3]; 3.1% in experiment [4]; 1.95% in experiment [5]; 2.78% in the experiment on Trypanosoma cruzi. The Percent Effect is 1.2% in experiment [6]; 10.9% in experiment [7]; -0.512% in the experiment listed under Homo sapiens; -67% in [8]; 5.21% in [9]; 3.7% in experiment [10]. Moreover, in [11], the Percent Effect was -6.91%.
As to `CCOCC(O)CN1CCN(C(=O)Cc2ccccc2Cl)CC1` (stereo not given), the Percent Effect in experiment [1] was -5.33%; in experiment [2], 0%; in experiment [3], -2.7%; in [4] it was 8.88%; in [5], -1.32%; in the experiment on Trypanosoma cruzi, -8.08%. The Percent Effect in experiment [6] was 4.21%; in experiment [7], 9.36%; in the experiment listed under Homo sapiens, 14%; in experiment [8], 19.1%; in experiment [9] it was 0.49%; in experiment [10] it was -2.44%. Besides, the Percent Effect in experiment [11] is -1.37%.
